The values that follow come from PubChem BioAssay (NCI).

Common to all, as to experiment: NCI-60 one-dose screen, 48 h (100 = growth as untreated, 0 = no growth, -100 = all killed)
The test system of one test is NCI-H23 lung. The conditions noted are these: 10 µM unless noted.
Another test has as its system NCI-H226 lung. The conditions noted are these: 10 µM unless noted.
In the next test the test system is NCI-H322M lung. The conditions noted are these: 10 µM unless noted.
The next test deals with HOP-62 NSCLC. The conditions noted are these: 10 µM unless noted.
The test system of a further test is NCI-H460 lung. The conditions noted are these: 10 µM unless noted.
Another test relates to HOP-92 NSCLC. The conditions noted are these: 10 µM unless noted.
For another test, the system named is NCI-H522 lung. The conditions noted are these: 10 µM unless noted.
The subject of a further test is A549/ATCC NSCLC. The conditions noted are these: 10 µM unless noted.
Another test deals with 786-0 renal. The conditions noted are these: 10 µM unless noted.
The test system of the next test is DU-145 prostate. The conditions noted are these: 10 µM unless noted.
The test system of the next test is K-562 leukemia. The conditions noted are these: 10 µM unless noted.
In the next test the test system is MALME-3M melanoma. The conditions noted are these: 10 µM unless noted.
The subject of another test is MDA-MB-231 breast. The conditions noted are these: 10 µM unless noted.
The test system of the next test is RXF 393 renal. The conditions noted are these: 10 µM unless noted.
Another test has as its system SF-268 CNS. The conditions noted are these: 10 µM unless noted.
In a further test the test system is SF-295 CNS. The conditions noted are these: 10 µM unless noted.
The next test concerns SF-539 CNS. The conditions noted are these: 10 µM unless noted.
The next test relates to UACC-257 melanoma. The conditions noted are these: 10 µM.
The test system of another test is M14 melanoma. The conditions noted are these: 10 µM unless noted.

Each structure is given as a SMILES string. About 83,000 compounds went through this panel and 20% of them were active in at least one assay; those are over-represented in the sample as a whole.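 Treatment: one concentration, 48 hours, 96-well format. Scoring: percent growth, with anything below 10 considered active.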 A number with no mark means an inactive call. Active and inactive are the calls of the source.

Regarding `O=C(CN1C(=O)CSC1=O)Nc1ccc(C(=O)/C=C/c2cc3ccccc3nc2Cl)cc1`, the growth was 68.4% in the test with NCI-H23 lung; 89.1% with NCI-H226 lung; 96.1% in the test with NCI-H322M lung; 97.5% in the test on HOP-62 NSCLC; 85.7% in the test with NCI-H460 lung; 94.4% with HOP-92 NSCLC. The growth with NCI-H522 lung is 66.9%; with A549/ATCC NSCLC, 78.2%; in the test on 786-0 renal it was 73.3%; with DU-145 prostate it was 90.3%; in the test with K-562 leukemia, 37.2%; in the test with MALME-3M melanoma it was 91.8%. In addition, the growth with MDA-MB-231 breast is 90.4%; in the test with RXF 393 renal it was 17.6%; with SF-268 CNS, 78.8%; in the test on SF-295 CNS, 77%; in the test on SF-539 CNS it was 79.1%; in the test with UACC-257 melanoma it was 75.3%. Further, the growth with M14 melanoma is 83.7%.
`CC(C)C(=O)Nc1ccc(-c2nc(-c3cccc(O)c3)c(-c3ccnc(Br)c3)[nH]2)cc1`: the growth was 63.4% in the test with NCI-H23 lung; 65.4% in the test with NCI-H226 lung; 65.8% in the test with NCI-H322M lung; 42.6% with HOP-62 NSCLC; 46.5% with NCI-H460 lung; 39.5% with HOP-92 NSCLC. In addition, the growth with NCI-H522 lung is 48.4%; with A549/ATCC NSCLC, 69.8%; in the test on 786-0 renal, 12.9%; in the test with DU-145 prostate, 69.3%; in the test with K-562 leukemia it was 7.32% (active); in the test with MALME-3M melanoma it was 40.8%. Moreover, the growth with MDA-MB-231 breast was 58.5%; in the test with RXF 393 renal, -31.5% (active); in the test on SF-268 CNS, 54.8%; with SF-295 CNS, -40.5% (active); in the test with SF-539 CNS it was 34.5%; in the test with UACC-257 melanoma, 52.7%. Also, the growth with M14 melanoma is 49.4%.
Take `O=C1NC(=O)c2c1c1c3ccccc3ccc1c1[nH]c3ccccc3c21`: the growth in the test on NCI-H23 lung was 15.8%; with NCI-H226 lung, 12.2%; in the test on NCI-H322M lung it was 19.4%; in the test on HOP-62 NSCLC it was 1.2% (active); in the test on NCI-H460 lung, 6.41% (active); in the test on HOP-92 NSCLC it was 35.9%. The growth is 11.3% in the test with NCI-H522 lung; 23.5% in the test with A549/ATCC NSCLC; 18.6% in the test on 786-0 renal; 22.9% with DU-145 prostate; 9.34% (active) with K-562 leukemia; -15.2% (active) in the test on MALME-3M melanoma. The growth is 34% with MDA-MB-231 breast; -21.2% (active) in the test with RXF 393 renal; 5.68% (active) in the test on SF-268 CNS; 3.01% (active) in the test with SF-295 CNS; 18.4% in the test on SF-539 CNS; 44.1% with UACC-257 melanoma. Further, the growth with M14 melanoma was 15.9%.
Regarding `CCOC(=O)c1nn(-c2ccc(C)cc2)c(=O)c2c(N)c(C#N)c(-c3ccc(OC)cc3)cc12`, the growth in the test with NCI-H23 lung is 101%; in the test with NCI-H226 lung, 94.4%; in the test with NCI-H322M lung it was 97.4%; in the test with HOP-62 NSCLC it was 81.3%; in the test on NCI-H460 lung, 101%; in the test with HOP-92 NSCLC, 91.9%. Moreover, the growth in the test with NCI-H522 lung is 86.7%; with A549/ATCC NSCLC, 108%; in the test with 786-0 renal, 108%; in the test on DU-145 prostate, 109%; with K-562 leukemia, 118%; in the test on MALME-3M melanoma it was 93.8%. Further, the growth in the test on MDA-MB-231 breast is 84.8%; in the test on RXF 393 renal it was 104%; with SF-268 CNS, 95.5%; in the test on SF-295 CNS, 103%; in the test on SF-539 CNS, 102%; in the test on UACC-257 melanoma, 107%. Also, the growth in the test on M14 melanoma is 102%.
As for `NS(=O)(=O)c1ccc(Nc2nc(N/N=C/c3ccc([N+](=O)[O-])cc3)nc(Nc3ccccc3)n2)cc1`, the growth in the test on NCI-H23 lung was 12.2%; in the test with NCI-H226 lung it was 59.6%; with NCI-H322M lung, 39.5%; with HOP-62 NSCLC, 9.49% (active); in the test on NCI-H460 lung, 1.55% (active); in the test on HOP-92 NSCLC, 49.1%. In addition, the growth with NCI-H522 lung was 48.3%; in the test on A549/ATCC NSCLC it was 96.9%; in the test on 786-0 renal it was 10.4%; in the test with DU-145 prostate, 43.6%; with K-562 leukemia, 20.3%; in the test with MALME-3M melanoma, 36.9%. Moreover, the growth in the test on MDA-MB-231 breast was 45.8%; in the test with RXF 393 renal, -5.96% (active); with SF-268 CNS, 26.9%; in the test on SF-295 CNS, 57.1%; in the test with SF-539 CNS, -36.3% (active); in the test with UACC-257 melanoma, 82.5%. Besides, the growth with M14 melanoma was 13.3%.
For `C(=C(\C1=NCCN1)n1cnc2ccccc21)/c1cccc2ccccc12`, the growth in the test with NCI-H23 lung is 90.7%; with NCI-H226 lung, 76.4%; in the test on NCI-H322M lung, 88.2%; with HOP-62 NSCLC it was 88.6%; in the test on NCI-H460 lung, 101%; in the test with HOP-92 NSCLC, 8.37% (active). For the same compound, the growth in the test on NCI-H522 lung was 79.4%; in the test on A549/ATCC NSCLC, 94%; with 786-0 renal, 92.5%; in the test with DU-145 prostate, 98.1%; in the test on K-562 leukemia it was 84.9%; with MALME-3M melanoma, 91.7%. The growth was 81% in the test on MDA-MB-231 breast; 46.9% with RXF 393 renal; 85% in the test on SF-268 CNS; 76.9% in the test on SF-295 CNS; 91.7% in the test with SF-539 CNS; 94.7% with UACC-257 melanoma. The growth with M14 melanoma is 70%.
As for `CC1(C)CC[C@]2(C(=O)O)CC[C@]3(C)C(=CCC4[C@@]5(C)C[C@@H](O)[C@@H]6OC(c7ccccc7O)OC[C@@]6(C)C5CC[C@]43C)C2C1` (some centres not stated), the growth was 58.2% with NCI-H23 lung; 87% with NCI-H226 lung; 40.5% in the test with NCI-H322M lung; 45.6% in the test on HOP-62 NSCLC; 46% in the test with NCI-H460 lung; 52% in the test on HOP-92 NSCLC. Moreover, the growth with NCI-H522 lung is 53.6%; in the test with A549/ATCC NSCLC it was 27.7%; in the test on 786-0 renal it was 22.2%; in the test on DU-145 prostate it was 44.1%; in the test with K-562 leukemia, 40.6%; with MALME-3M melanoma, 83.9%. Further, the growth in the test with MDA-MB-231 breast was 82.5%; in the test with RXF 393 renal, 76.9%; in the test on SF-268 CNS, 56%; in the test on SF-295 CNS, 30.2%; in the test with SF-539 CNS, 63.7%; in the test on UACC-257 melanoma, 93.7%. The growth in the test with M14 melanoma was 43.3%.
`O=S(=O)(Nc1ccc(-c2nc(-c3cccc(O)c3)c(-c3ccnc(Br)c3)[nH]2)cc1)c1ccccc1`: the growth in the test on NCI-H23 lung was 16.2%; in the test on NCI-H226 lung, 40.1%; with NCI-H322M lung, 41.7%; with HOP-62 NSCLC, 33.1%; in the test with NCI-H460 lung it was 19.7%; in the test with HOP-92 NSCLC it was 13.7%. Also, the growth was 25.5% with NCI-H522 lung; 51.5% with A549/ATCC NSCLC; 17.7% in the test with 786-0 renal; 54.6% in the test on DU-145 prostate; 2.08% (active) with K-562 leukemia; 39.8% in the test with MALME-3M melanoma. Besides, the growth in the test on MDA-MB-231 breast was 23%; with RXF 393 renal, -16.3% (active); in the test on SF-268 CNS, 37.1%; with SF-295 CNS it was 10.4%; in the test on SF-539 CNS, 44.4%; with UACC-257 melanoma, 44.5%. In the test with M14 melanoma, the growth was 26.1%.
